Compounds with a hit are over-represented: about 3.7% of the library has one in this group of screens.
FBA Mtb inh = Mtb FBA enzyme inhibitors, primary screen, biochemical, fluorescence, strain H37Rv. inhibition, % at 1 µM. Fructose-bisphosphate aldolase (Mycobacterium tuberculosis (strain ATCC 25618 / H37Rv)), …. purified M. tuberculosis FBA, fluorescence read-out. 2.3% of 360,000 active. AID 588726, 2011; in the data active = inhibition above about 27%;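 note: 0% = vehicle and 100% = reference inhibitor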
Target sequence (P9WQA3 whole entry, looked up): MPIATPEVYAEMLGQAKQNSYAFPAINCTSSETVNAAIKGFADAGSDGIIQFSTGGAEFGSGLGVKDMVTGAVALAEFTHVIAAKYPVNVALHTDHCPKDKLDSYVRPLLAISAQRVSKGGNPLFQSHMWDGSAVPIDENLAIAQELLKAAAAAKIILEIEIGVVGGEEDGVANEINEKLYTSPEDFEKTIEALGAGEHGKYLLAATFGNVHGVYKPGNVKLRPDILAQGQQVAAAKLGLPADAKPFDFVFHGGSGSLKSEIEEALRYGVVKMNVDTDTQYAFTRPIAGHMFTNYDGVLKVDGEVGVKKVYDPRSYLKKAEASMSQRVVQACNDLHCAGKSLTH
Rv3671c inh = Rv3671c serine protease inhibitors, primary screen, biochemical, fluorescence polarization, M. tuberculosis H37Rv | inhibition, % at 5.96 µM | 0.048% of 320,000 active | P9WHR9; in the data active = inhibition above about 38%;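 note: extracellular domain of Rv3671c used as enzyme; 0% = enzyme with DMSO and 100% = no enzyme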
Mtb betalactam = beta-lactam sensitization of Mtb H37Rv, H37Rv | M. tuberculosis H37Rv growth with meropenem, percent inhibition | inhibition, % at 25 µM | 0.27% of 330,000 active | AID 434955, 2010; call rule not given here;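 note: growth measured after seven days incubation then overnight dye step; 0% = bacteria only wells and 100% = bacteria with antibiotic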
FadD28 FP inh = inhibitors of FadD28 bisubstrate probe binding, primary screen, biochemical, fluorescence polarization, single point | AID 588549, 2011 | 0.22% of 360,000 active | inhibition, % at 12.5 µM | Mycobacterium tuberculosis FadD28 fatty-acid-AMP ligase; in the data active = inhibition above about 8.5%, passing the limit was not always enough
GDH-TPI inh = GDH-TPI coupling enzyme inhibitors, primary screen, artefact control for M. tuberculosis FBA inhibitor project, biochemical, absorbance, full deck. GDH-TPI coupled enzyme counterscreen, NADH absorbance. 1.2% of 360,000 active. AID 588335, 2011. inhibition, % at 4.8 µM; in the data active = inhibition above about 30%;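 note: 0% = DMSO wells and 100% = wells lacking the enzyme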
Mtb UGM inh = M. tuberculosis UGM enzyme inhibitors, primary screen, biochemical, fluorescence polarization, single point | UDP-galactopyranose mutase (Mycobacterium tuberculosis (strain ATCC 25618 / H37Rv)), … | purified UGM, fluorescence polarization probe displacement | 0.06% of 320,000 active | inhibition, % at 10 µM | AID 504406, 2011; in the data active = inhibition above about 10%, passing the limit was not always enough
The depositor's hits bear a star; ? = inconclusive; / = not tested or not shown; + = active, no number.

SMILES	FBA Mtb inh	Rv3671c inh	Mtb betalactam	FadD28 FP inh	GDH-TPI inh	Mtb UGM inh
CCOC(=O)c1nnn2c1nc(N1CCOCC1)c1ccccc12	1.8	6.1	0.3	-4.3	13.3	1.9
Cc1ccc(Cc2cnc(NC(=O)C3=NCCN3)s2)cc1	/	-7.0	98.4	/	/	-1.0
COc1cc(/C=N/N=C2/NC(=O)C(Cc3ccc(F)cc3)S2)ccc1O (stereo not drawn)	3.5	-1.4	5.0	3.8	42.0*	-0.2
CCOCCC(=O)Nc1ccc2c(c1)c(=O)n(C)n2C/C=C/c1ccccc1	113.1*	/	/	-2.3	3.6	/
Cc1[nH]n(-c2ccccc2)c(=O)c1C=Nc1cccc(F)c1	-0.8	-15.5	6.7	-1.1	32.5*	4.1
CN(C)C(CNC(=O)c1sc2ccccc2c1Cl)c1ccco1 (stereo not drawn)	-0.7	/	/	-0.9	5.5	/
CCOc1ccc(C(=O)NCc2ccco2)cc1OCC	1.7	4.6	4.6	-1.7	3.7	-0.3
CC(=O)Nc1cncc(-c2cccc(C(=O)N(C)C)c2)n1	3.4	/	/	-0.8	12.4	/
CC(/C=C/c1ccco1)=N\NC(=O)c1cccc(Cl)c1	1.5	1.3	100.1	-1.1	31.9*	3.9
Cc1cc(C(=O)N/N=C/c2ccc(-c3ccccc3Cl)o2)n[nH]1	2.1	-0.1	12.2	-0.8	34.5*	-0.4
COc1ccc2c(c1OC)C(=O)N1C2SC(C)(C)[C@H]1C(=O)NCC(C)C (stereo partly drawn)	152.0*	-13.6	-2.3	/	2.8	1.9
Cc1cc(Cl)n2c(nc3ccccc32)c1C#N	+	/	/	-1.0	7.3	/
CN(C)N=Nc1nc2c(c(=O)n(C)c(=O)n2C)n1CC1CO1 (stereo not drawn)	-2.1	-3.7	0.0	1.0	35.4*	0.9
CCc1cc(=O)oc2c3c(cc(OCC(=O)NCCCn4ccnc4)c12)OC(C)(C)CC3	164.1*	0.9	-3.5	-2.5	4.9	0.2
CN(C)c1ccc(/C=C2/C(=N\O)C3CCN2CC3)cc1	0.8	0.0	10.1	-0.3	51.7*	-1.4
CN(C)CCCN1C(=O)C(=O)/C(=C(/O)c2ccncc2)C1c1cccc(Br)c1 (stereo not drawn)	-1.2	1.3	-1.7	1.5	31.2*	-1.6
CC(C)C(NC(=O)c1ccc2c(c1)OCO2)C(=O)N/N=C/c1cccs1 (stereo not drawn)	0.3	0.2	9.2	?	14.8	0.8
CCCn1c(=N)c(S(=O)(=O)c2ccc(F)cc2)cc2c(=O)n3ccccc3nc21	23.0	-10.6	-1.3	-1.7	4.5	-0.7
Nc1cc(=O)[nH]c(SCC(=O)c2ccc(O)cc2O)n1	-1.6	3.3	2.6	-1.6	34.0*	1.9
COc1ccc2c3c(c(=O)oc2c1OCC(N)=O)CCCC3	74.9*	-1.9	8.6	-4.2	-4.8	0.5
Cc1cc(-c2nc3cc(F)ccc3s2)ccc1N	/	/	/	0.1	38.1*	/
COc1ccc(CN2C(=O)C(CC(=O)NCCc3ccccn3)CC(C(=O)N3CCOCC3)=C2C)cc1 (stereo not drawn)	2.9	/	/	-0.1	/	/
O=c1cc(-c2ccc3c(c2)OCO3)oc2ccccc12	21.6	-1.3	7.0	-3.7	39.2*	2.3
CN(Cc1ccccc1)C1=CC(=[N+]2CCCC2)CC(C)(C)C1	-2.2	-3.3	-4.0	-1.0	52.0*	-0.3
Cc1c(CC(=O)NCC(=O)O)c(=O)oc2cc3oc4c(c3cc12)CCCC4	3.0	/	10.4	/	4.8	3.7
SMILES	FBA Mtb inh	Rv3671c inh	Mtb betalactam	FadD28 FP inh	GDH-TPI inh	Mtb UGM inh
CCCCc1cc(=O)oc2cc(C)cc(OCC(=O)N3CCC(C(=O)O)CC3)c12	123.8*	7.5	-5.8	-0.6	17.6	0.5
O=c1[nH]c(=S)n(-c2ccccc2)c(O)c1/C=N/N1CCCCC1c1cccnc1 (stereo not drawn)	3.7	-84.0	1.0	-1.2	51.9*	-1.3
COCCn1c(=N)c(C(=O)NCc2ccco2)cc2c(=O)n3ccccc3nc21	137.8*	1.6	-4.3	1.2	2.6	-0.7
O=C(O)c1cccc(-c2ccc(/C=N/NC(=O)C3COc4ccccc4O3)o2)c1 (stereo not drawn)	4.6	7.1	3.8	-3.2	38.1*	2.9
C(=N\Nc1ncnc2sc3c(c12)CCC3)/c1ccncc1	-4.7	-13.6	?	-2.7	17.6	3.9
Nc1nonc1-c1nc2ccccc2n1CC(=O)Nc1ccccc1	-0.1	-5.6	-8.1	-4.4	21.5	0.9
Cc1nc([N+](=O)[O-])c(N2CCN(Cc3ccccc3)CC2)n1Cc1ccccc1	-0.3	-6.3	-9.0	-1.4	12.9	-1.2
Oc1[nH]c2ccccc2c1/C=N/c1nccs1	-1.8	-6.9	8.3	1.1	31.1*	2.8
Cc1ccc2c(CN3CCN(c4ccc(Cl)c(Cl)c4)CC3)cc(=O)oc2c1	-1.7	/	/	-2.2	/	/
O=C(COC(=O)c1cc(S(=O)(=O)N2CCCC2)ccc1O)NCCc1ccccc1	7.8	-5.1	-1.5	-3.1	-0.3	-2.6
O=C(N/N=C1\CCCc2ccccc21)c1ccccc1Cl	-0.6	5.2	3.1	-2.4	-4.7	-0.4
CC(C)CCn1c(N)c(S(=O)(=O)c2cccs2)c2nc3ccccc3nc21	116.0*	-112.6	52.8	-7.1	12.1	3.7
O=C(NC1CC2CCCC(C1)N2CC(=O)N1CCCc2ccccc21)C1CCCCC1 (stereo not drawn)	190.6*	-16.4	-11.4	-0.1	9.9	0.8
COc1ccc(C(=O)Nc2cccc(C)n2)cc1S(=O)(=O)N1CCCc2ccccc21	1.8	/	/	2.5	2.9	/
CC1CC(=O)c2c(cc3c(-c4c(O)cc(O)c5c(O)c6c(cc45)OC(C)CC6=O)c(O)cc(O)c3c2O)O1 (stereo not drawn)	-6.4	34.6	14.4	13.2*	16.7	5.2
CCN1C(=O)[C@H]2[C@@H](c3ccc(-c4ccc(C(C)=O)cc4)c(OC)c3)N3CCCC[C@@]3(C(=O)OC)[C@H]2C1=O	-0.1	-1.5	-0.3	-0.9	8.1	2.9
CCNC(=O)C1(C)CCN(Cc2noc(-c3c(C)noc3C)n2)C1 (stereo not drawn)	1.2	/	/	0.1	10.1	/
COc1ccc(-c2nc(-c3cccc(C)c3)no2)cc1OC	0.4	-9.2	/	-0.5	10.7	0.4
Cc1cccc(Cn2c(C(C)O)nc3ccccc32)c1 (stereo not drawn)	0.1	0.0	5.8	-0.7	2.5	1.1
COc1ccc(/C(C)=N/N2C(=O)c3ccccc3NC2c2ccc(O)c(OC)c2)cc1 (stereo not drawn)	11.7	6.3	3.3	2.7	34.6*	-3.5
CCCCN1CC(N2CCN(C(=O)c3ccco3)CC2)CS1(=O)=O (stereo not drawn)	2.7	/	/	1.4	/	/
O=C(NCc1ccccc1)c1ccc(=O)oc1	0.3	-3.2	-3.4	-1.4	104.1*	-2.6

Compound activity deposited in PubChem by several laboratories.
